Assay results published in a collection of fitness landscapes (doi:10.1126/science.1257360).
In all, about 140,000 sequences were measured (“enrichment ratio after two sorts for PhoP signalling”: median about 0, highest 2% from about 11 on). The full list was thinned out, with the highest values kept by preference.

B1: PhoQ; a variant is named by its letters at X, in order, P23837 (parent)
chain: MKKLLRLFFPLSLRVRFLLATAAVVLVLSLAYGMVALIGYSVSFDKTTFRLLRGESNLFYTLAKWENNKLHVELPENIDKQSPTMTLIYDENGQLLWAQRDVPWLMKMIQPDWLKSNGFHEIEADVNDTSLLLSGDHSIQQQLQEVREDDDDAEMTHSVAVNVYPATSRMPKLTIVVVDTIPVELKSSYMVWSWFIYVLSANLLLVIPLLWVAAWWSLRPIEALAKEVRELEEHNRELLNPATTRELTSLVRNLNRLLKSERERYDKYRTTLTDLTHSLKTPLXXLQXXLRSLRSEKMSVSDAEPVMLEQISRISQQIGYYLHRASMRGGTLLSRELHPVAPLLDNLTSALNKVYQRKGVNISLDISPEISFVGEQNDFVEVMGNVLDNACKYCLEFVEISARQTDEHLYIVVEDDGPGIPLSKREVIFDRGQRVDTLRPGQGVGLAVAREITEQYEGKIVAGESMLGGARMEVIFGRQHSAPKDE

Variants of: B1
Assay: enrichment ratio after two sorts for PhoP signalling (ratio (wild type AVST 3.29)); higher = more functional
Conditions: with PhoP (E. coli)

| Variant | enrichment ratio |
| --- | --- |
| VFSR | ≤ 0.25 |
| FRTG | ≤ 0.25 |
| PMFK | ≤ 0.25 |
| FGSI | ≤ 0.25 |
| VKKE | ≤ 0.25 |
| PRSV | ≤ 0.25 |
| SKPI | ≤ 0.25 |
| SKKQ | ≤ 0.25 |
| SKKI | ≤ 0.25 |
| SKAT | 5.34 |
| SKMQ | 13.1 |
| SKMT | 10.8 |
| SKHP | ≤ 0.25 |
| SKPY | ≤ 0.25 |
| SKCE | 5.46 |
| SKCY | 16.7 |
| SKCT | 14.2 |
| SKCA | 11.7 |
| DRIT | ≤ 0.25 |
| DNWQ | ≤ 0.25 |
| SKCV | 12.3 |
| SKHF | ≤ 0.25 |
| SKCF | 13.8 |
| SKIV | 4.99 |

| Variant | enrichment ratio |
| --- | --- |
| MKCF | ≤ 0.25 |
| SKFW | ≤ 0.25 |
| IRSK | ≤ 0.25 |
| GTMP | ≤ 0.25 |
| NADQ | ≤ 0.25 |
| QPYQ | ≤ 0.25 |
| YTYQ | ≤ 0.25 |
| RGYQ | ≤ 0.25 |
| QEYQ | 30.4 |
| STYQ | ≤ 0.25 |
| QGYQ | 13.9 |
| TTYQ | 11.4 |
| KSYQ | ≤ 0.25 |
| FFYQ | ≤ 0.25 |
| TGYQ | 15.9 |
| NGYQ | ≤ 0.25 |
| QTYQ | 4.58 |
| DEAF | ≤ 0.25 |
| WEER | ≤ 0.25 |
| ADHC | ≤ 0.25 |
| NYMN | ≤ 0.25 |
| WKDT | ≤ 0.25 |
| EGGF | ≤ 0.25 |
| WIPQ | ≤ 0.25 |

| Variant | enrichment ratio |
| --- | --- |
| IQYQ | ≤ 0.25 |
| TQYQ | 27.1 |
| TQYD | 3.43 |
| TGDI | ≤ 0.25 |
| WKRD | ≤ 0.25 |
| KGIQ | ≤ 0.25 |
| PVAA | ≤ 0.25 |
| NVAG | ≤ 0.25 |
| PVAG | ≤ 0.25 |
| TVAG | 17.8 |
| NVAT | ≤ 0.25 |
| NVAN | ≤ 0.25 |
| FVAT | ≤ 0.25 |
| TVAT | 16.8 |
| FVAA | ≤ 0.25 |
| TVAA | 20.7 |
| SPAN | ≤ 0.25 |
| TVAN | 16.9 |
| RYVN | ≤ 0.25 |
| RYKH | ≤ 0.25 |
| MFLN | ≤ 0.25 |
| RRDC | ≤ 0.25 |
| MLNF | ≤ 0.25 |
| PVMT | ≤ 0.25 |

| Variant | enrichment ratio |
| --- | --- |
| TVAS | 14.3 |
| SHAN | ≤ 0.25 |
| TVMT | 12.2 |
| KCMT | ≤ 0.25 |
| NVAS | ≤ 0.25 |
| THAN | 13.2 |
| NHAN | ≤ 0.25 |
| FVAS | ≤ 0.25 |
| PEFN | ≤ 0.25 |
| PTTH | 1.43 |
| DIRA | ≤ 0.25 |
| HQWG | ≤ 0.25 |
| ADSS | ≤ 0.25 |
| AGSK | 0.857 |
| ANSR | ≤ 0.25 |
| ANSS | 12.7 |
| NGSS | ≤ 0.25 |
| AHSS | ≤ 0.25 |
| AQSS | 11.7 |
| AGSS | 11.2 |
| AKSS | 8.3 |
| LTKW | ≤ 0.25 |
| FSPG | ≤ 0.25 |
| VPLL | ≤ 0.25 |

| Variant | enrichment ratio |
| --- | --- |
| NLEV | ≤ 0.25 |
| EVYR | ≤ 0.25 |
| QKGY | ≤ 0.25 |
| KAYC | ≤ 0.25 |
| NGYC | ≤ 0.25 |
| RGYC | ≤ 0.25 |
| TGYC | 13.2 |
| QTYC | 0.887 |
| QGYC | 13.7 |
| TAYC | 11.3 |
| FFYC | ≤ 0.25 |
| YAYC | ≤ 0.25 |
| KTHY | ≤ 0.25 |
| GMIR | 1.56 |
| TGTT | 11.2 |
| NPLD | ≤ 0.25 |
| SLDR | ≤ 0.25 |
| TAGG | 3.74 |
| VTSS | ≤ 0.25 |
| YGPF | ≤ 0.25 |
| MAMI | 8.98 |
| NEML | 0.665 |
| QEML | ≤ 0.25 |
| NIML | 6.63 |

| Variant | enrichment ratio |
| --- | --- |
| YWML | ≤ 0.25 |
| AEML | 14.4 |
| WIML | ≤ 0.25 |
| APML | ≤ 0.25 |
| PNML | ≤ 0.25 |
| TTML | 28.8 |
| AGML | 16.1 |
| ANML | 13 |
| HMSC | ≤ 0.25 |
| RRES | ≤ 0.25 |
| YPTI | ≤ 0.25 |
| IDRY | ≤ 0.25 |
| ACRL | ≤ 0.25 |
| AQML | 24.2 |
| WQML | ≤ 0.25 |
| ACML | 17.8 |
| SQML | 4.5 |
| FDML | ≤ 0.25 |
| ADML | 21.8 |
| NHML | ≤ 0.25 |
| THML | 12.8 |
| ACIL | 10.3 |
| AKML | 9.72 |
| YHML | ≤ 0.25 |

| Variant | enrichment ratio |
| --- | --- |
| LQYI | ≤ 0.25 |
| LLQA | ≤ 0.25 |
| YWKI | ≤ 0.25 |
| RIIT | ≤ 0.25 |
| VAHN | ≤ 0.25 |
| PEIM | ≤ 0.25 |
| VACQ | ≤ 0.25 |
| AWDP | ≤ 0.25 |
| AYET | ≤ 0.25 |
| GVGM | ≤ 0.25 |
| RTSP | ≤ 0.25 |
| PEMC | ≤ 0.25 |
| IARY | ≤ 0.25 |
| NQML | ≤ 0.25 |
| TQML | 22.5 |
| EQML | ≤ 0.25 |
| AHML | 4.34 |
| AYML | ≤ 0.25 |
| ATML | 11.3 |
| AAML | 14.7 |
| YAML | 8.51 |
| AIML | 21.2 |
| VHML | ≤ 0.25 |
| IAML | 4.62 |

| Variant | enrichment ratio |
| --- | --- |
| KKML | ≤ 0.25 |
| NGCN | ≤ 0.25 |
| YSQW | ≤ 0.25 |
| TCLD | ≤ 0.25 |
| PESS | ≤ 0.25 |
| GEWM | ≤ 0.25 |
| GICK | 9.7 |
| GACM | 12.2 |
| GECK | ≤ 0.25 |
| GECM | 15.3 |
| GACK | ≤ 0.25 |
| GNCM | 11.7 |
| GICM | 38.3 |
| GGCM | 9.15 |
| GAAM | ≤ 0.25 |
| GTCM | 5.28 |
| RICM | ≤ 0.25 |
| SFIL | ≤ 0.25 |
| GTSW | ≤ 0.25 |
| QVGM | 0.458 |
| TTQP | ≤ 0.25 |
| LWAS | ≤ 0.25 |
| DYTN | ≤ 0.25 |
| GMCM | 22 |

| Variant | enrichment ratio |
| --- | --- |
| TRCM | 12.4 |
| KMCM | ≤ 0.25 |
| HRCM | ≤ 0.25 |
| GMCK | ≤ 0.25 |
| KRCM | ≤ 0.25 |
| EYMP | ≤ 0.25 |
| MHHS | ≤ 0.25 |
| YVFC | ≤ 0.25 |
| GPTW | ≤ 0.25 |
| RAKA | ≤ 0.25 |
| AGTK | ≤ 0.25 |
| TGTI | 13.2 |
| AGTI | 16.7 |
| KSTI | ≤ 0.25 |
| RGTI | ≤ 0.25 |
| AGTH | 5.3 |
| QIMM | ≤ 0.25 |
| SDFW | ≤ 0.25 |
| QQHA | ≤ 0.25 |
| GQMD | ≤ 0.25 |
| YKAP | ≤ 0.25 |
| KLPM | ≤ 0.25 |
| FVPN | ≤ 0.25 |
| YTAN | ≤ 0.25 |

| Variant | enrichment ratio |
| --- | --- |
| WQAS | ≤ 0.25 |
| AKAN | ≤ 0.25 |
| ATAN | 29.1 |
| AQAA | 12.7 |
| AKAS | 9.64 |
| AQAN | 18.7 |
| AQAS | 18.6 |
| ATMN | ≤ 0.25 |
| AKAA | 4.65 |
| AQQN | ≤ 0.25 |
| IQAA | ≤ 0.25 |
| AYFR | ≤ 0.25 |
| WMYW | ≤ 0.25 |
| IMAW | ≤ 0.25 |
| RNGP | ≤ 0.25 |
| PWQL | 0.791 |
| DNHF | ≤ 0.25 |
| TNNI | 3.41 |
| MAGS | 17.7 |
| MAVK | ≤ 0.25 |
| KAGF | ≤ 0.25 |
| MAGD | ≤ 0.25 |
| NAGF | ≤ 0.25 |
| MAGF | 14.5 |

| Variant | enrichment ratio |
| --- | --- |
| AHRA | ≤ 0.25 |
| CFDS | ≤ 0.25 |
| MCPV | ≤ 0.25 |
| DLEL | ≤ 0.25 |
| LYPG | ≤ 0.25 |
| ASCH | 13.6 |
| ASMH | 16.5 |
| KSMH | ≤ 0.25 |
| ASVH | 8.62 |
| ASTH | 6.74 |
| ASCF | 9.91 |
| KDVM | ≤ 0.25 |
| DIWH | ≤ 0.25 |
| RDYH | ≤ 0.25 |
| KKLQ | ≤ 0.25 |
| YHEH | ≤ 0.25 |
| RDFI | ≤ 0.25 |
| QEYT | 20.9 |
| MVHP | 0.338 |
| QRYT | ≤ 0.25 |
| STYT | 0.437 |
| QGFQ | 13.4 |
| LTYT | ≤ 0.25 |
| MVFQ | 13.2 |

| Variant | enrichment ratio |
| --- | --- |
| FFFQ | ≤ 0.25 |
| LNYT | ≤ 0.25 |
| QGFE | ≤ 0.25 |
| LEYT | 11.9 |
| MVFE | ≤ 0.25 |
| PAIE | ≤ 0.25 |
| FSRF | ≤ 0.25 |
| SYCE | 2.48 |
| VEGN | ≤ 0.25 |
| RAVD | ≤ 0.25 |
| VDID | ≤ 0.25 |
| QGCS | ≤ 0.25 |
| FQWS | ≤ 0.25 |
| QGWS | 20.8 |
| QGYK | 0.706 |
| TPGG | ≤ 0.25 |
| QGCI | 19.5 |
| QGGG | 17.7 |
| FFWS | ≤ 0.25 |
| FFGG | ≤ 0.25 |
| QGCK | ≤ 0.25 |
| QGYI | 17.5 |
| QGYV | 11.2 |
| NSEV | ≤ 0.25 |

| Variant | enrichment ratio |
| --- | --- |
| GKAT | ≤ 0.25 |
| WHGN | ≤ 0.25 |
| NVPF | ≤ 0.25 |
| STYI | ≤ 0.25 |
| QEWS | 13.4 |
| QGWI | 22.5 |
| QGDS | ≤ 0.25 |
| QEFA | 0.476 |
| QPWS | ≤ 0.25 |
| MEFQ | 3.08 |
| MAFQ | 24.4 |
| MAFE | 8.88 |
| QGRA | ≤ 0.25 |
| QEYI | 13.9 |
| QRWS | ≤ 0.25 |
| RMEL | ≤ 0.25 |
| DLMW | ≤ 0.25 |
| PLYK | ≤ 0.25 |
